PubChem BioAssay (NCATS)
Some of the results follow. Records with an inconclusive call do not appear. Calls of active or inactive are those of the source. Calls follow the shape of the full dose curve.

Each molecule was assayed against Polyprotein P1234 (Chikungunya virus (strain S27-African prototype)) (UniProt Q8JUX6) (assay: Selectivity profile for inhibitors of NSP2Pro chikungunya virus (CHIKV): Full length NSP2 enzyme counterscreen (CHIKV-NSP2) (AID 1964101; also: nearly all actives have a fitted effect of over 65% in size)). Conditions: Full-length CHIKV NSP2 protease enzymatic counterscreen; series mostly up to 50.7 µM.
Excerpt: PI: Natalia J. Martinez Ph.D.
National Center for Advancing Translational Sciences (NCATS),
National Institute of Health (NIH), Rockville, Maryland
Chikungunya virus (CHIKV) is a mosquito-borne RNA virus that has emerged as one of the most important global arboviral threats in the last decade. Although the first CHIKV vaccine has recently been FDA approved for use in healthy adults at increased risk, to date, there are no available antiviral drugs for CHIKV infection. CHIKV nsP2 protease plays a crucial role in the processing of the viral polypeptide precursor to release enzymes required for viral replication, thus making it a promising drug target for antiviral discovery. Here, we established a high-throughput pipeline to identify small molecule inhibitors of nsP2 proteolytic activity. The pipeline is composed of a suite of 1,536-well in vitro assays to support quantitative high-throughput (qHTS) screening campaigns. Specifically, we developed a fluorescence resonance energy transfer (FRET)-based assay using a fluorogenic peptide substrate encompassing an endogenous cleavage site and purified recombinant protease domain (nsP2pro). Using this assay, we interrogated ~37,000 small molecules, including those in drug repurposing libraries as well as chemically diverse and medicinal chemistry-friendly compounds. Hits were selected for follow-up validation against full-length nsP2 and an additional peptide. FRET-based 1,536-well assays for papain, hepatitis C virus NS3-4A, and human furin proteases were implemented to characterize compound selectivity. […] Novel compounds were identified to be potential nsP2 inhibitors and molecular docking analyses were performed to explain the binding mode of selected hits. In vitro antiviral activity was evaluated for a subset of compounds using a high-throughput CHIKV infection assay. To our knowledge, the pipeline presented here is unprecedented for CHIKV antiviral discovery research.
PROTOCOL TABLE (as described by Inglese J, Shamu CE and Guy RK. 2007)
SEQUENCE No. (e.g., 1, 2, 3, etc.); […] (e.g., Cells, Incubation, Reagent, etc.); VALUE; DESCRIPTION.
1; Control / Compound; 20 nL; Echo 655 acoustic dispenser, Greiner 1536-well solid bottom black plate.
2; Enzyme; 4 uL; BioRAPTR FRD liquid dispenser (Beckman Coulter).
3; Incubation; 15 min; room temperature.
4; Reagent; 4 uL; 2.5 uM Peptide 2 substrate.
5; Incubation; 1 hr; room temperature.
6; Detection; Fluorescence; WiewLux microplate reader (PerkinElmer), 525 nm excitation, 598/25 nm emission.
NOTES (numbers refer to sequence numbers above).
1. Briefly, 20 nL DMSO, positive control ZnAc (20nM final concentration), and test compounds were transferred into a 1,536-well solid bottom black plate (789176-F, Greiner One) via Echo 655 acoustic dispenser (Beckman Coulter). For primary screens, compounds were tested at 7 concentrations, 1:3 dilution points ranging from 25 uM to 34 nM. Follow-up confirmatory screens were carried out at 11 concentrations, 1:3 dilution points from 25 uM to 0.42 nM.
2. Four uL NSP2 full length enzyme mix (150 nM final concentration) in 10 mM Tris-HCl pH 8.0 with 0.01% Tween 20 assay buffer was dispensed into the plate using a BioRAPTR FRD liquid dispenser (Beckman Coulter).
3. The plate was incubated at room temperature (protected from light) for 15 min
4. Four microliter of peptide 2 substrate (2.5 uM final concentration) in assay buffer was added to the plate.
5. After 1 hour, plates were immediately read on a ViewLux high-throughput CCD imager (Exposure = 10 sec, Gain = High, Speed = Slow, Binning = 2X). The above assay was also incorporated in the NCATS HTS facility41, which allowed for robotic liquid and compound dispensing, microplate handling, and fluorescence reading.
Inglese J, Shamu CE and Guy RK, Reporting data from high throughput screening of small molecule libraries, Nature Chemical Biology, 2007, 3(8): 438-441. doi.org/10.1038/nchembio0807-438.
Potency is read from the fitted curve at half-maximal effect.

Chain of Polyprotein P1234 (Chikungunya virus (strain S27-African prototype)) (Q8JUX6 whole entry, looked up): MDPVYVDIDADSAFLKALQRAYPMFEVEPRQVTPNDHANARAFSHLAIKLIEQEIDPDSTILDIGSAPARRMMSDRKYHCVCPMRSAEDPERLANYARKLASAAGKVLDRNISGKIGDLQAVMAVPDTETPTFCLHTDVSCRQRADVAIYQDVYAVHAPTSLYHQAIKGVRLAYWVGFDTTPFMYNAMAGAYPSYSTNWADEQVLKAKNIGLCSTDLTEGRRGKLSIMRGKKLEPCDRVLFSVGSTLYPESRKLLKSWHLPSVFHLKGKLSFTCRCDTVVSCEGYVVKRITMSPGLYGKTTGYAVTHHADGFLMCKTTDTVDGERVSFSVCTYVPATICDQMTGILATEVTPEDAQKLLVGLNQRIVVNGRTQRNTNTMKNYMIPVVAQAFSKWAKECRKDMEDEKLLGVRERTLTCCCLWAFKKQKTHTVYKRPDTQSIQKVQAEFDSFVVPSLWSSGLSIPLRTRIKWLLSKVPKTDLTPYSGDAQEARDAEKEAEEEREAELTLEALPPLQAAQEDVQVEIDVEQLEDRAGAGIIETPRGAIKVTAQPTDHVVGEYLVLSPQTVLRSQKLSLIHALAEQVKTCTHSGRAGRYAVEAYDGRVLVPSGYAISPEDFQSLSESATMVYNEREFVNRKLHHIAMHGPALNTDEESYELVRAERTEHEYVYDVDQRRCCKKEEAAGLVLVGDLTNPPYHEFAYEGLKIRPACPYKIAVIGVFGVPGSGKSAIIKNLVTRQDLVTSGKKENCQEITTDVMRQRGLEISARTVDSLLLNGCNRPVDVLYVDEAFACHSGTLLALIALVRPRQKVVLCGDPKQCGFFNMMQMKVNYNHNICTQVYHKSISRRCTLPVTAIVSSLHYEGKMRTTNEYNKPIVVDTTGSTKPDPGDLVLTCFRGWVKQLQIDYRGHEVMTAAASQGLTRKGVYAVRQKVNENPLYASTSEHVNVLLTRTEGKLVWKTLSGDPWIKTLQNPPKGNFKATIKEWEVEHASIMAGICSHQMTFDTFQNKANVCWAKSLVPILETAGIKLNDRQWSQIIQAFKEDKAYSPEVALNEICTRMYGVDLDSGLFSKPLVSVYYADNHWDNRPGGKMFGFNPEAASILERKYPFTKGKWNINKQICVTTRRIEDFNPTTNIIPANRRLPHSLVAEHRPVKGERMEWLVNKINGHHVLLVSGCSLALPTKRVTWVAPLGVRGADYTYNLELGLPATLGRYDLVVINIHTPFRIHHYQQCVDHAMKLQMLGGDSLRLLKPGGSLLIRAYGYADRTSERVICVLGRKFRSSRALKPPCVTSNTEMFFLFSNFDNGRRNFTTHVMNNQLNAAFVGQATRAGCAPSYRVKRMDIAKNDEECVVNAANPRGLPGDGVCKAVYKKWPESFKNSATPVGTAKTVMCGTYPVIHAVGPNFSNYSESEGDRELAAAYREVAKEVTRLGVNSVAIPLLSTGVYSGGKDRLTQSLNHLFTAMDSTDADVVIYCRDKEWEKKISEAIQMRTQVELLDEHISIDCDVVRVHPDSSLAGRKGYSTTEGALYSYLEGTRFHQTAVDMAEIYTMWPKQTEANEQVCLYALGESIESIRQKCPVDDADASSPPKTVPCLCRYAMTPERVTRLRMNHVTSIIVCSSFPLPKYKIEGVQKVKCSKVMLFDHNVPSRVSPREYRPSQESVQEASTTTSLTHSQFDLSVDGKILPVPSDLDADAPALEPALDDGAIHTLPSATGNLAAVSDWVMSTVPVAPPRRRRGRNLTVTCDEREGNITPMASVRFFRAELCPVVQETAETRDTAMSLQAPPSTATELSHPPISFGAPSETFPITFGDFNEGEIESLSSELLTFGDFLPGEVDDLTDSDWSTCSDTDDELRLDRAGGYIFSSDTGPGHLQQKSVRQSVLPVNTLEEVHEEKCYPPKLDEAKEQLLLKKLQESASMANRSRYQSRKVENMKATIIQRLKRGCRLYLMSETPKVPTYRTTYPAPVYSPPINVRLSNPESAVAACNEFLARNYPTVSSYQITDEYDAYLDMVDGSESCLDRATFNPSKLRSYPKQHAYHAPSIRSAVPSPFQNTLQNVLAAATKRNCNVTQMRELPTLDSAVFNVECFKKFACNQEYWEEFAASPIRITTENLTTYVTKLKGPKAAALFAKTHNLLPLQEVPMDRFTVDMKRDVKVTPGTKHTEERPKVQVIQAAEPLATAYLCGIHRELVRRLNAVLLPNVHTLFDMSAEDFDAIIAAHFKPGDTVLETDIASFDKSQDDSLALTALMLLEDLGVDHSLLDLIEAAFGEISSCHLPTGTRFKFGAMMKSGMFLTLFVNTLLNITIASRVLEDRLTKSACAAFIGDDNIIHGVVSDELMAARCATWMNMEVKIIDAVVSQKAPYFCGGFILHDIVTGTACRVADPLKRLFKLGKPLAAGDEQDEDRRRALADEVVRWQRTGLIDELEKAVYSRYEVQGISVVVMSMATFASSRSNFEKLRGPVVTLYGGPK

SMILES	Potency
Oc1ccc(OC2CCCCO2)cc1 (centres undefined)	inactive
COC([CH2][Hg])CNC(=O)c1ccccc1OCC(=O)O (centres undefined)	18.3 µM (active)
CCOc1ccc(N(Cc2ccccc2)C(=O)c2nc(S(C)(=O)=O)ncc2Cl)cc1	14.6 µM (active)
CO[C@]1(NC(=O)CSC(F)F)C(=O)N2C(C(=O)O)=C(CSc3nnnn3CCO)CO[C@H]21	inactive
C=CC(=O)c1ccc2ccccc2c1	11.6 µM (active)
N#CSc1cc(SC#N)c(N)nc1N	1.03 µM (active)
Cn1nnnc1Sc1ncnc2n[nH]c(-c3cccc(S(C)(=O)=O)c3)c12	15.8 µM (active)
CCC(C)C(=O)OC1C(C)C2(O)C(C=C(CO)CC3(O)C(=O)C(C)=CC32)C2C(C)(C)C12OC(=O)C(C)C (centres undefined)	inactive
C[C@@H]1C[C@@H](O)[C@@]23CO[C@]2(CO)C[C@@H](O)CC3[C@@]12CC(c1ccoc1)OC2=O (some centres undefined)	inactive
